Bioassay records: PubChem BioAssay, National Center for Advancing Translational Sciences (NCATS)
Only some compounds are listed: those with a hit (about 11% of all), similar ones and a draw of the others.
HEK cytotox: kills HEK 293 cells; HEK 293 viability, ATP luminescence (CellTiter-Glo), 48-72 h; Potency, µM (series often up to 115 µM), most hits filed as inhibitors; 94,000 tested, 6.6% active; further: nearly all actives have a fitted effect of over 60% in size
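HEK 293 cells seeded at 250 cells/well were exposed to compound for 48 or 72 hr at 37 degree Celsius. Viability taken as ATP content by CellTiter-Glo luminescence.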
NIH3T3 tox: kills NIH 3T3 cells; NIH 3T3 viability, CellTiter-Glo ATP luminescence, 48-72 h; Potency, µM (doses to about 96.7 µM), usual class: inhibitors; 94,000 tested, 4.3% active; AID 1345082; further: nearly all actives have a fitted effect of over 55% in size
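Cytotoxicity is measured as loss of cellular ATP: NIH 3T3 cells (400/well) are exposed to compound for 48 or 72 hr at 37 °C, then CellTiter-Glo luminescence is imaged after 10 min at room temperature.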
NPR1 antag: human Npr1 receptor antagonism. HEK293 hNpr1 GloSensor cGMP, ANP-stimulated luminescence. Potency, µM (top dose mostly 46.3 µM), hits mostly inhibitors. 76,000 tested, 1.6% active. AID 1347048; calls by dose curve; further: nearly all actives have a fitted effect of over 60% in size
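HEK293 cells stably expressing human Npr1 and cGMP GloSensor pGS-40F, loaded 2 h with 2% GloSensor reagent, given compound 30 min at room temperature. Luminescence read before and 20 min after 0.1 nM hNppA.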
FLuc inh-1: inhibitors of firefly (Photinus pyralis) luciferase. Potency, µM (series often up to 115 µM), usual class: inhibitors. P08659. purified P. pyralis luciferase, luminescence, biochemical. AID 1347043. 76,000 tested, 2.5% active; further: nearly all actives have a fitted effect of over 65% in size
Target sequence (P08659 whole entry, looked up): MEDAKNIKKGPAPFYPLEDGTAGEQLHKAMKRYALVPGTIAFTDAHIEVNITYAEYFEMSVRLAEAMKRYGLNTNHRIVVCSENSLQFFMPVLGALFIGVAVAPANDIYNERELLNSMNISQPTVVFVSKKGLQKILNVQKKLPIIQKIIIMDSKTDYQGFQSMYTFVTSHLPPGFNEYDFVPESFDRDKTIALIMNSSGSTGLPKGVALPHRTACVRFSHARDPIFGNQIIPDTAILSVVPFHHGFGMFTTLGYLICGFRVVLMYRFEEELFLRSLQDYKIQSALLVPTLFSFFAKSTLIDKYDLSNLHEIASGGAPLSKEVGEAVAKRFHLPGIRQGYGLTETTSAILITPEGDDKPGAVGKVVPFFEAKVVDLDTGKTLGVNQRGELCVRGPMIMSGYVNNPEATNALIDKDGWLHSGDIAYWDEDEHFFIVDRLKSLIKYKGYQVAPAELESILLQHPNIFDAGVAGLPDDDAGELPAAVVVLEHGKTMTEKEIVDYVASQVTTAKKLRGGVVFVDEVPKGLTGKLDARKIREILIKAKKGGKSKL
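Purified 10nM P. pyralis luciferase with 10uM D-luciferin and 10uM ATP in 50mM Tris acetate pH 7.5, 10mM Mg acetate, 0.01% Tween-20, 0.05% BSA. qHTS titration; luminescence read by CCD imager.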
FLuc SDR no ATP: binders stabilizing firefly luciferase, without ATP; shares compounds with FLuc inh-1; Purified FLuc-C-HiBiT, Nano-Glo HiBiT luminescence, no ATP; Potency, µM (doses to about 32.7 µM), usual class: activators; 1,300 tested, 7.8% active; AID 1963318; further: nearly all actives have a fitted effect of over 55% in size
FLuc SDR ATP: firefly luciferase binding stabilization, ATP added; shares compounds with FLuc inh-1; purified FLuc-C-HiBiT + ATP, HiBiT complementation luminescence; Potency, µM (top dose mostly 32.7 µM), actives largely listed as activators; 1,300 tested, 8.7% active; AID 1963319;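 further: signal reports ligand binding via conformational change of the enzyme rather than luciferase catalysis; nearly all actives have a fitted effect of over 55% in size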
FLuc inh-2: firefly luciferase enzyme inhibition. shares compounds with FLuc inh-1. purified FLuc-C-HiBiT enzyme, luciferin luminescence. Potency, µM (doses to about 32.7 µM), most hits filed as inhibitors. 1,300 tested, 42% active. AID 1963320; further: nearly all actives have a fitted effect of over 70% in size
Numbers stand for hits. Unless noted, the call rests on the fitted dose curve; in most records, active means well fitted curve in the direction sought with a large enough effect; inconclusive means small, poorly fitted or top-dose-only effect, or another doubt; inactive means no such curve, though single readings can be large; an effect the other way counts as inactive or inconclusive.

Screening O=C(c1ccccc1)N1CCN(c2ccnc3ccnn23)CC1 returned HEK cytotox inactive and NIH3T3 tox inactive.
`Fc1ccc2nc([C@H]3CCN(Cc4ccccc4F)C3)[nH]c2c1` gave HEK cytotox inconclusive, NIH3T3 tox 79µM, NPR1 antag inconclusive, FLuc inh-1 3.2µM, FLuc SDR no ATP inactive, FLuc SDR ATP inactive and FLuc inh-2 14µM.
Screening COc1ccc(-c2noc(-c3ccc(N4CCN(C)CC4)c([N+](=O)[O-])c3)n2)cc1 returned FLuc SDR no ATP inactive, FLuc SDR ATP inactive and FLuc inh-2 inconclusive.
For O=C(NC1CCN(c2nc3ncccc3o2)C1)c1ccc(F)cc1 (stereo not drawn) the results were HEK cytotox inactive and NIH3T3 tox inactive.
`O=C(Nc1cccc(F)c1)[C@@H]1OCCN(C2CC2)[C@H]1c1ccccc1` gave HEK cytotox inactive and NIH3T3 tox inactive.
For COc1ccc(-c2cc(N3CCCC(NC(=O)c4ccc5[nH]ccc5c4)C3)n[nH]2)cc1 (stereo not drawn) the results were HEK cytotox inconclusive, NIH3T3 tox inconclusive, NPR1 antag inactive, FLuc inh-1 4.47µM, FLuc SDR no ATP inactive, FLuc SDR ATP inactive and FLuc inh-2 4.95µM.
For O=C(CCc1nc(C2CCCN2C(=O)c2ccccc2)no1)Nc1ccc(F)cc1F (stereo not drawn) the results were HEK cytotox inactive, NIH3T3 tox inconclusive, NPR1 antag inactive and FLuc inh-1 inactive.
Oc1ccc(Cl)cc1CN1CCOc2c(O)cc(-c3nc4ccccc4s3)cc2C1 was read as FLuc SDR no ATP inactive, FLuc SDR ATP inactive and FLuc inh-2 inactive.
For CN1[C@@H](CCC(=O)NCc2ccc(F)cc2)CNC(=O)[C@@H]2[C@H]1CCN2Cc1ccc(C(F)(F)F)cc1 the results were HEK cytotox inconclusive, NIH3T3 tox inconclusive, NPR1 antag inactive and FLuc inh-1 inactive.
COCCN1CCNc2cc(Nc3cccc(OC)c3)ncc2C1 was read as HEK cytotox inconclusive, NIH3T3 tox inconclusive, NPR1 antag inactive, FLuc inh-1 7.1µM, FLuc SDR no ATP inactive, FLuc SDR ATP inactive and FLuc inh-2 inconclusive.
`Oc1cc(-c2nc3ccccc3s2)cc2c1OCCN(Cc1cccn1-c1nccs1)C2` gave FLuc SDR no ATP inactive, FLuc SDR ATP inactive and FLuc inh-2 inactive.
`Cc1ccc(-c2nc3ccccc3s2)cc1NC(=O)c1ccc(-c2cccc(Cl)c2)o1` gave FLuc SDR no ATP inactive, FLuc SDR ATP inactive and FLuc inh-2 inactive.
For NC(=O)C1CCN(c2ncnc3c2cnn3-c2ccccc2)CC1 the results were FLuc SDR no ATP inactive, FLuc SDR ATP inactive and FLuc inh-2 inactive.
`Cc1nnc(SCc2ccccc2)c2cc3sccc3n12` gave FLuc SDR no ATP inactive, FLuc SDR ATP inactive and FLuc inh-2 inconclusive.
For Cc1cnc(C(=O)N[C@@H]2CCC[C@@H]2C(=O)N2CCN(c3cccc(C)c3C)CC2)cn1 the results were HEK cytotox inconclusive, NIH3T3 tox inactive, NPR1 antag inactive and FLuc inh-1 inactive.
Screening COc1ccc(-c2cc(C[C@H]3CNCC[C@H]3CC(=O)NCCN3CCOCC3)no2)cc1 returned HEK cytotox inactive, NIH3T3 tox inactive, NPR1 antag inactive and FLuc inh-1 inactive.
`C[S+](=O)([O-])N1CC2(Cc3ccccc31)CN(C(=O)Nc1ccccc1)C2` gave HEK cytotox inconclusive and NIH3T3 tox inactive.
C[C@@H]1C(=O)O[C@H]2[C@H]1CC[C@@]1(C)Cc3sc(NC(=O)COCC(=O)O)nc3[C@@H](C)[C@H]21 was read as HEK cytotox inactive, NIH3T3 tox inactive, NPR1 antag inactive, FLuc inh-1 13µM, FLuc SDR no ATP 4.5µM, FLuc SDR ATP inconclusive and FLuc inh-2 5.7µM.
O=C(Nc1cnc(-c2ccccc2)nc1)c1cccc(F)c1 was read as HEK cytotox inactive, NIH3T3 tox inactive, NPR1 antag inactive and FLuc inh-1 inconclusive.
`C#CCn1c(/C=C/c2ccc(Cl)cc2)nc2ccccc21` gave FLuc SDR no ATP 3.94µM, FLuc SDR ATP inconclusive and FLuc inh-2 0.624µM.
For COc1ccc(S(=O)(=O)N2CCc3c(C(=O)NCCN(C)C)cccc32)cc1 the results were HEK cytotox inconclusive, NIH3T3 tox inconclusive, NPR1 antag inactive and FLuc inh-1 inconclusive.
CCn1cc(-c2ccc(C)cc2)cc1C(=O)N1CCC(C)CC1 was read as HEK cytotox inconclusive, NIH3T3 tox inconclusive, NPR1 antag inactive and FLuc inh-1 inactive.
For Cn1nc(C2CCCN(C(=O)c3ccoc3)C2)n(C2CCCC2)c1=O (stereo not drawn) the results were HEK cytotox inactive and NIH3T3 tox inactive.
`CCC(=O)N1CCCN(Cc2ccncc2)C(c2ccccc2)CC(=O)NCC1` (stereo not drawn) gave HEK cytotox inactive, NIH3T3 tox inactive, NPR1 antag inactive and FLuc inh-1 inactive.
`COc1ccccc1NC(=O)Cn1c(C)ccc(NC(=O)Nc2ccc(C)cc2)c1=O` gave HEK cytotox inconclusive, NIH3T3 tox 22.4µM, NPR1 antag inconclusive, FLuc inh-1 0.631µM, FLuc SDR no ATP inconclusive, FLuc SDR ATP inconclusive and FLuc inh-2 0.7µM.
For COc1ccc(-c2cc(N3CCCC(NC(=O)c4cccc(Br)c4)C3)n[nH]2)cc1 (stereo not drawn) the results were HEK cytotox inconclusive, NIH3T3 tox inconclusive, NPR1 antag inactive and FLuc inh-1 inconclusive.
`COc1ccc(-c2nc3c4cnn(-c5ccccc5F)c4ncn3n2)cc1` gave FLuc SDR no ATP inactive, FLuc SDR ATP inactive and FLuc inh-2 inconclusive.
`CCC(=O)N1CCc2c(C(=O)O)cccc21` gave HEK cytotox inactive, NIH3T3 tox inactive, NPR1 antag inactive, FLuc inh-1 28µM, FLuc SDR no ATP inactive, FLuc SDR ATP inactive and FLuc inh-2 inactive.
`Cc1ccc(-n2ncc3c(N4CCCCCC4)ncnc32)cc1` gave FLuc SDR no ATP 1.8µM, FLuc SDR ATP 0.88µM and FLuc inh-2 0.2µM.
